Counter-ions that a name gives are not always drawn.

This test deals with Drosophila S2 cl14 SmoIP sensor cells. In words: normalized SmoIP GFP fluorescence (untreated unstimulated = 0%, untreated Hh-stimulated = 100%); higher = more Smo activation sensor fluorescence. As to conditions: compound concentration: 2 uM, 24 h.
Where [1] appears, read: stimulation: Hh conditioned medium (+Hh).
[2] abbreviates: stimulation: mock conditioned medium (-Hh).
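Also: flow cytometry read-out as median GFP intensity of gated cells, compounds added 30 min before Hh-conditioned or mock medium, mock-treated cells serving as unstimulated baseline.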

As for `CCc1cncnc1N1CCN(Cc2nc3ccc(C(F)(F)F)cc3[nH]2)CC1`, the “normalized SmoIP GFP fluorescence” value by setting is: under setting [1], 121%; under setting [2], 0.966%.

For `C[C@@H](Oc1cc(-n2cnc3ccc(CN4CCN(C)CC4)cc32)sc1C(N)=O)c1ccccc1C(F)(F)F`, the “normalized SmoIP GFP fluorescence” value runs as follows: under setting [1], 113%; under setting [2], 17.7%.

For the molecule `O=C(/C=C/c1ccc(O)c(O)c1)OCCc1ccccc1` [caffeic-acid-phenethyl-ester], the “normalized SmoIP GFP fluorescence” value under setting [1] was found to be 114% and the “normalized SmoIP GFP fluorescence” value under setting [2] was determined as 71.8%.

`c1ccc2c(CC3=NCCN3)cccc2c1` [Naphazoline-hydrochloride-Naphcon]: the “normalized SmoIP GFP fluorescence” value reads like this: under setting [1], 118%; under setting [2], -11.6%.

As for `CC(C)(CO)c1cc2cc(NC(=O)C3(c4ccc5c(c4)OC(F)(F)O5)CC3)c(F)cc2n1C[C@@H](O)CO`, the “normalized SmoIP GFP fluorescence” value under setting [1] was 104% and the “normalized SmoIP GFP fluorescence” value under setting [2] was -3.39%.

For the molecule `COc1ccc2cc(CCC(C)=O)ccc2c1` [nabumetone], the “normalized SmoIP GFP fluorescence” value reads like this: under setting [1], 103%; under setting [2], -2.2%.

`CCCCCCCN(CC)CCCC(O)c1ccc(NS(C)(=O)=O)cc1` (stereo not given) [ibutilide-fumarate]: the “normalized SmoIP GFP fluorescence” value is 108% under setting [1] and -6.16% under setting [2].

Consider `Nc1cccc2c1C(=O)N(C1CCC(=O)NC1=O)C2=O` (stereo not given) [Pomalidomide(CC-4047)], for which the “normalized SmoIP GFP fluorescence” value is, setting by setting: under setting [1], 103%; under setting [2], 10.4%.

For `Cc1cncc(CN2CCC(=C3c4ccc(Cl)cc4CCc4cccnc43)CC2)c1` [rupatadine-fumarate], the “normalized SmoIP GFP fluorescence” value was 112% under setting [1] and 3.77% under setting [2].

`Nc1cc(C(F)(F)F)c(-c2cc(N3CCOCC3)nc(N3CCOCC3)n2)cn1`: the “normalized SmoIP GFP fluorescence” value by setting is: under setting [1], 68%; under setting [2], -8.9%.

Regarding `CCOc1ccc(Cc2cc([C@@H]3O[C@H](CO)[C@@H](O)[C@H](O)[C@H]3O)ccc2Cl)cc1` [Dapagliflozin], the “normalized SmoIP GFP fluorescence” value amounted to 75.9% under setting [1] and 1.57% under setting [2].

In the case of `Cc1cccc(-c2[nH]c(C(C)(C)C)nc2-c2ccc3c(c2)OCO3)n1`, the “normalized SmoIP GFP fluorescence” value under setting [1] is 133% and the “normalized SmoIP GFP fluorescence” value under setting [2] was -6.97%.

Turning to `CC[C@H](NC(=O)[C@H](C)NC)C(=O)N1C[C@@H](O)C[C@H]1Cc1c(-c2[nH]c3cc(F)ccc3c2C[C@@H]2C[C@H](O)CN2C(=O)[C@H](CC)NC(=O)[C@H](C)NC)[nH]c2cc(F)ccc12`, the “normalized SmoIP GFP fluorescence” value is 78.2% under setting [1] and -2.08% under setting [2].

With `COC(=O)N[C@@H](C)CNc1nccc(-c2cn(C(C)C)nc2-c2cc(Cl)cc(NS(C)(=O)=O)c2F)n1`, the “normalized SmoIP GFP fluorescence” value was 170% under setting [1] and 48.8% under setting [2].

In the case of `Cc1nn(-c2ccccc2)c(C)c1C=NN1CCN(Cc2ccccc2)CC1` [sant-1], the “normalized SmoIP GFP fluorescence” value was 103% under setting [1] and -2.59% under setting [2].

On to `COc1cc2ncnc(Nc3ccc(Cl)cc3F)c2cc1OC`, for which the “normalized SmoIP GFP fluorescence” value is 99.3% under setting [1] and -4.13% under setting [2].

As for `CCc1cc2c(cc1CC)CC(NC[C@H](O)c1ccc(O)c3[nH]c(=O)ccc13)C2` [indacaterol-maleate], the “normalized SmoIP GFP fluorescence” value was 107% under setting [1] and -2.82% under setting [2].

As for `Oc1ccc([C@H]2COc3cc(O)ccc3C2)cc1` [equol], the “normalized SmoIP GFP fluorescence” value under setting [1] was 107% and the “normalized SmoIP GFP fluorescence” value under setting [2] was -3.9%.

For `O=C(Nc1ccncc1)c1cc([N+](=O)[O-])ccc1Cl`, the “normalized SmoIP GFP fluorescence” value was 114% under setting [1] and -2.82% under setting [2].

Turning to `CC1(C)CCC2=C(O1)c1ccccc1C(=O)C2=O` [beta-lapachone], the “normalized SmoIP GFP fluorescence” value under setting [1] was 113% and the “normalized SmoIP GFP fluorescence” value under setting [2] was -0.264%.

For the molecule `CN1CCN(C2=Nc3cc(Cl)ccc3Nc3ccccc32)CC1` [Clozapine(Clozaril)], the “normalized SmoIP GFP fluorescence” value is, setting by setting: under setting [1], 119%; under setting [2], 0.154%.

`NC(=O)c1noc([C@H](CCCC2CCCCC2)CC(=O)NO)n1`: the “normalized SmoIP GFP fluorescence” value by setting is: under setting [1], 126%; under setting [2], -6.97%.

In the case of `CN(C)CCC(c1ccc(Cl)cc1)c1ccccn1` (stereo not given) [Chlorpheniramine-maleate], the “normalized SmoIP GFP fluorescence” value under setting [1] is 106% and the “normalized SmoIP GFP fluorescence” value under setting [2] was -12.2%.

As to `COc1cc(Nc2ncc3c(n2)-c2ccc(Cl)cc2C(c2c(F)cccc2OC)=NC3)ccc1C(=O)O`, the “normalized SmoIP GFP fluorescence” value runs as follows: under setting [1], 89.5%; under setting [2], 83%.

For `Cn1cncc1[C@@](N)(c1ccc(Cl)cc1)c1ccc2c(c1)c(-c1cccc(Cl)c1)cc(=O)n2C`, the “normalized SmoIP GFP fluorescence” value was 141% under setting [1] and 43.9% under setting [2].

Regarding `CN1CCN(c2nc(C3=C(c4c[nH]c5ccccc45)C(=O)NC3=O)c3ccccc3n2)CC1` [sotrastaurin-aeb071], the “normalized SmoIP GFP fluorescence” value under setting [1] came to 131% and the “normalized SmoIP GFP fluorescence” value under setting [2] amounted to 40.1%.

Turning to `CN(C)CCN(Cc1ccccc1)c1ccccn1` [tripelennamine-hydrochloride], the “normalized SmoIP GFP fluorescence” value is, setting by setting: under setting [1], 112%; under setting [2], -3.9%.

For the molecule `COc1cc2c(cc1Cc1cccc(Cl)c1F)c(=O)c(C(=O)O)cn2[C@H](CO)C(C)C` [Elvitegravir], the “normalized SmoIP GFP fluorescence” value by setting is: under setting [1], 143%; under setting [2], -9.22%.

For `C[C@@H]1CN(CC(=O)Nc2ccc3c(c2)Cc2cccc(-c4cc(=O)cc(N5CCOCC5)o4)c2S3)C[C@H](C)O1`, the “normalized SmoIP GFP fluorescence” value under setting [1] came out at 147% and the “normalized SmoIP GFP fluorescence” value under setting [2] worked out at 5.98%.

On to `C=CC(=O)Nc1ccc2ncnc(Nc3cccc(Br)c3)c2c1`, for which the “normalized SmoIP GFP fluorescence” value runs as follows: under setting [1], 125%; under setting [2], -0.662%.

On to `COC(=O)C1=C(C)NC(C)=C(C(=O)OCCN2CCN(C(c3ccccc3)c3ccccc3)CC2)C1c1cccc([N+](=O)[O-])c1` (stereo not given) [Manidipine(Manyper)], for which the “normalized SmoIP GFP fluorescence” value was 118% under setting [1] and 3.85% under setting [2].

With `C[C@]1(c2nc3c(C(N)=O)cccc3[nH]2)CCCN1`, the “normalized SmoIP GFP fluorescence” value is, setting by setting: under setting [1], 117%; under setting [2], -2.96%.

As to `COC(=O)C1=C(C#N)NC(C)=C(C(=O)OC(C)C)C1c1cccc([N+](=O)[O-])c1` (stereo not given) [nilvadipine-arc029], the “normalized SmoIP GFP fluorescence” value reads like this: under setting [1], 110%; under setting [2], -17%.

As to `Cc1ccccc1C(OCCN(C)C)c1ccccc1` (stereo not given) [orphenadrine-citrate-norflex], the “normalized SmoIP GFP fluorescence” value is, setting by setting: under setting [1], 142%; under setting [2], -11.7%.

As to `CCCCOc1cc(C(=O)NCCN(CC)CC)c2ccccc2n1` [dibucaine-cinchocaine-hcl], the “normalized SmoIP GFP fluorescence” value reads like this: under setting [1], 113%; under setting [2], 0.361%.

For the origin of these results see the supplement of paper PMC5662767.
